Results published in ChEMBL document CHEMBL4513216, “Probing the Open Global Health Chemical Diversity Library for Multistage-Active Starting Points for Next-Generation Antimalarials” (ACS Infect Dis, 2020).
Out of some 69,000 compounds screened, about 8,600 (12%) showed an effect of 50% or more. For the sample, strong results were picked, then their nearest neighbours and some compounds at random.

Test system: Plasmodium berghei
Assay: Screen against P. berghei liver stage (PbLuc), transformed with Luciferase, at 10uM
Type: functional, HepG2
Conditions: tested at 10 uM

| Compound | INHIBITION [%] |
| --- | --- |
| CCOC(=O)c1cccc(N2CCCC3(CCC(=O)N(C4CC4)C3)C2)n1 (stereo unspecified) | 28.7 |
| O=C1CO[C@H]2CN(C3CCOCC3)C[C@H]2N1Cc1ccc(F)cc1 | 4.82 |
| CCOC(C)C(=O)N(C)C1CCN(c2ccc(OC)cc2)CC1 (stereo unspecified) | 33.4 |
| Cc1nc(CN2CCO[C@@H]3CN(C(=O)CC4CC4)C[C@@H]3C2)cs1 | 9.63 |
| CC(C)(C)c1cn(C2CCN(C3CCSC3)CC2)nn1 (stereo unspecified) | 70.9 |
| O=C(COc1ccccc1F)N1CCCCC1c1ccn2ccnc2n1 (stereo unspecified) | 63.4 |
| CCS(=O)(=O)c1ccccc1N1CCC(NC(=O)NC2CCCC2)CC1 | -28.9 |
| NC(=O)C1CN(Cc2c(O)ccc3oc4c(c23)CCCC4)CCO1 (stereo unspecified) | -66.7 |
| CCCn1cc(-c2cc(-c3c[nH]cn3)c(C#N)c(N)n2)c(C)n1 | -8.47 |
| Cc1cnn(C2CCCN(C(=O)c3ccc(N4CCCC4)nc3)C2)c1 (stereo unspecified) | 19.6 |
| Cc1c(NC(C)C(C)C)cccc1C(=O)NCc1nnc(C)n1C (stereo unspecified) | -20.8 |
| O=C(CCOCC(F)(F)F)N1CCCC(n2ccnc2)C1 (stereo unspecified) | -63.3 |
| Cc1cccc(CN2C[C@@H]3COC[C@]3(CNC(=O)c3ccccc3)C2)n1 | 38.3 |
| Cn1ccnc1CN1CCN(CCOc2ccccc2F)CC1 | 7.27 |
| CCOCC(O)CN1CCN(C(=O)c2cc(F)cc(F)c2)CC1 (stereo unspecified) | 3.73 |
| Cc1nnc(NC(=O)CN2CCCC2c2c(C)nn(C)c2C)s1 (stereo unspecified) | -24.2 |
| Cc1nc(CN2CCCCC2Cn2cncn2)nc2ccccc12 (stereo unspecified) | 51.3 |
| Cc1nnsc1C(=O)N1CCN(C(=O)C2CCC2)[C@@H]2CS(=O)(=O)C[C@@H]21 | 47.2 |
| O=C(c1c[nH]nn1)N1CCCC1C1CCCCC1 (stereo unspecified) | 53.8 |
| CCCNc1ncc(CN2CCC3(CCNC(=O)CC3)CC2)cn1 | -41.8 |
| COc1ccccc1CN1C[C@@H](F)[C@@H](OCc2nc3ncccc3[nH]2)C1 | 50.7 |
| O=C(CC1CCN(CCc2ccccc2)CC1)N1CCCOCC1 | 33.2 |
| COc1ccc(CCN(C)C(C(=O)O)c2ccc(F)c(C)c2)cc1OC (stereo unspecified) | 16.7 |
| CN(C)c1nc2c(c(NCc3nnc4n3CCCCC4)n1)CCNC2 | 5.78 |
| O=C(c1n[nH]c2c1CCN(Cc1nccs1)C2)N1CCCC1 | 18.1 |
| CC1CCN(CCNC(=O)c2sccc2C2CC2)CC1 | 81.5 |

| Compound | INHIBITION [%] |
| --- | --- |
| CCOc1cc([C@H]2N[C@@H](c3nc(C)cs3)Cc3ccsc32)ccc1OC | 75 |
| O=C(c1ccc(CN2CCCCC2)cc1)N1CCCC1c1cccs1 (stereo unspecified) | 31 |
| CCc1nc(CN2CCCN(C(=O)c3cnc(C)cn3)CC2)cs1 | 10.733 |
| Cc1cc(I)c2c(c1)C(=O)C(CN1CCCC1)(CN1CCCC1)CO2 | -55.3 |
| CS(=O)(=O)N1CCC(C(=O)NC(Cc2ccsc2)c2ccccn2)CC1 (stereo unspecified) | 40.9 |
| N#Cc1cccc(NC(=O)CCn2nc(-c3cccs3)oc2=O)c1 | 38.8 |
| O=C1CCN(CCCS(=O)(=O)c2ccc(Cl)cc2)CCN1 | 20.6 |
| COc1cc(C2CC(=O)Nc3c2cnn3C)ccc1O (stereo unspecified) | 10.9 |
| Cc1csc(C(Cc2ccsc2)NC(=O)Cn2cccnc2=O)n1 (stereo unspecified) | 34 |
| Cc1nc2sccn2c1C(=O)N1CCc2c(nc(N(C)C)[nH]c2=O)C1 | 51.8 |
| CCNC(=O)Nc1ccc(N2CCC(OC)CC2)c(C(F)(F)F)c1 | 89.6 |
| Cn1cc(C(=O)N2CC[C@@H]3[C@@H]2CCN3Cc2cccc(C#N)c2)cn1 | 41.6 |
| CCCn1cc(C(=O)NC2CCC(n3cnnc3)CC2)c(C)n1 (stereo unspecified) | 18.5 |
| Cc1ccc(C)c(CSc2nnc(C(N)C(C)C)o2)c1 (stereo unspecified) | 21.8 |
| CC[C@@H](CO)NC(=O)c1coc(COc2ccc3sc(C)nc3c2)n1 | 41.5 |
| NC(=O)[C@@H]1Cc2ccccc2N1C(=O)C1CC(c2ccccc2)=NO1 (stereo partly specified) | -13.6 |
| COCC(=O)N1CCc2nc(-c3cnccn3)nc(O)c2C1 | 47.2 |
| Cc1n[nH]c(C)c1-c1cnc(CC2CCCN(S(C)(=O)=O)C2)cn1 (stereo unspecified) | -38.2 |
| COc1ccccc1N1CCN(C(=O)CSC(C)C)C(C)C1 (stereo unspecified) | 17.6 |
| Cn1ncc2c(=O)[nH]c(CN3CCCc4cc(F)ccc43)nc21 | 31.7 |
| CCN(C(=O)c1nc2c(s1)CCCN2S(C)(=O)=O)C(C)C | 4.68 |
| O=C(COCc1ccccc1)N1CCCC(OCc2cccnc2)C1 (stereo unspecified) | 0.348 |
| Cn1c2c(ccc1=O)CC(Nc1ncc(F)cn1)CC2 (stereo unspecified) | -89 |
| Cc1nc2n(n1)CC(Nc1nc(-c3ccccc3)no1)CC2 (stereo unspecified) | -6.51 |
| CCn1cc(CN2CCC(c3nnc(CN(C)C)n3CC)CC2)cn1 | 15.1 |
